IDE cell activ = human IDE activators in live cells, primary screen, fluorescence polarization, HEK cells, FAbeta-B substrate; FAbeta-B cleavage; 0% vehicle, 100% cell-free pure enzyme wells; actives 0.073% (n = 340,000); AID 493087, 2011; activation, % at 5.96 µM; Insulin-degrading enzyme (Homo sapiens), P14735;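 active = activation above the mean of all tested compounds plus 3 SD, set per screening campaign, cut at about 17% in these data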
Target sequence (P14735 whole entry, looked up): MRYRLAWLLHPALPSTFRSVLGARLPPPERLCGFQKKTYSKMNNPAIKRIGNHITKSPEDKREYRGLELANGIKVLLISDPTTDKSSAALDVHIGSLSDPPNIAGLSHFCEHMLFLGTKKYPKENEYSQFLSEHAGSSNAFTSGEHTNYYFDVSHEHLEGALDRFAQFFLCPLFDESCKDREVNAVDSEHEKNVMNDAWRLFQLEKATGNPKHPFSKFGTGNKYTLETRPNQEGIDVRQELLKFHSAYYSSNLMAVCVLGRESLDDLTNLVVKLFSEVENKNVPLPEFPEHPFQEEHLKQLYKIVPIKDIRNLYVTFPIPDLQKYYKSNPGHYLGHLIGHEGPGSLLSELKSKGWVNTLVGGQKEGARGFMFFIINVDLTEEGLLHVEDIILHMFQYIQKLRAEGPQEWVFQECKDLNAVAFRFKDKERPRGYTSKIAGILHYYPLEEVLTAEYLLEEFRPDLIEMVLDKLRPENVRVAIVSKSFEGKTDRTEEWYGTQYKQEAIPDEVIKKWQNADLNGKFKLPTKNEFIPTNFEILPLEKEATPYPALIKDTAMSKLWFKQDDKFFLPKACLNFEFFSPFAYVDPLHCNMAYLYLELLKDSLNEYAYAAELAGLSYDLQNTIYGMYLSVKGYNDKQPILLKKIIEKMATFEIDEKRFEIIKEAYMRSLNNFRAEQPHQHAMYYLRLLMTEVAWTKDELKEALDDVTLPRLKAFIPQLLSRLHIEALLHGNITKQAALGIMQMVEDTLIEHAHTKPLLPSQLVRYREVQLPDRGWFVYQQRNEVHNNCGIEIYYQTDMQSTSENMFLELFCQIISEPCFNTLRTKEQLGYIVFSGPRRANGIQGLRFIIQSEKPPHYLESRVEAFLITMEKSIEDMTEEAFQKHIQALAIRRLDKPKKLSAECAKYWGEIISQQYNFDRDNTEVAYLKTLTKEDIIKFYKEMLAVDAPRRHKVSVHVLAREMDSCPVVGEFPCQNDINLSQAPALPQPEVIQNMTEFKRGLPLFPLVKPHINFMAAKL
CRFBP-R2 block = antagonists of CRF-BP/CRF-R2 complex, primary screen, cell-based, HEK293, calcium dye fluorescence, uHTS; actives 0.59% (n = 350,000); CRF-induced calcium fluorescence; inhibition, % at 11.8 µM;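 active = inhibition of the ligand-induced calcium signal above about 50% at the single tested concentration, limit read from the data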
Myeloid diff 2 = induction of myeloid progenitor differentiation, primary screen, cell-based, flow cytometry, MLPCN library | AID 624256, 2012 | calls only at 10 µM | ER-HoxA9 myeloid progenitors, lysozyme-GFP differentiation | actives 1% (n = 360,000);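 active = normalized GFP-positive differentiation at or above the plate's own cutoff, the solvent-only control mean plus 3 SD; inconclusive = no clear call, values can overlap the other calls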;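 also: cells exposed to compound for four days before flow analysis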
CRFBP-R2 agonist = agonists of CRF-BP/CRF-R2 complex, primary screen, cell-based, HEK293, calcium dye fluorescence, uHTS | CRF-binding protein / CRF receptor 2 complex (human) | calcium dye fluorescence (FLIPR); percent of saturating CRF peptide response | activation, % at 13.2 µM | actives 0.46% (n = 350,000);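 active = activation of at least 50%, plus an integration ratio under a set limit after plate pattern correction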
IDE inh = human IDE inhibitors in live cells, primary screen, fluorescence polarization, HEK cells, FAbetaB substrate | Insulin-degrading enzyme (Homo sapiens), P14735 | FAbetaB cleavage | actives 0.41% (n = 320,000) | AID 434962, 2010 | inhibition, % at 5.59 µM;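 active = percent inhibition above the average of all tested compounds plus 3 SD, set per screening campaign, cut at about 16% in these data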;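 also: IDE supplied by intact live HEK cells; FP after avidin binding of uncleaved biotin substrate so inhibition keeps polarization high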
TPT1 inhibitor = Candida albicans TPT1 enzyme inhibitors, primary screen, biochemical, fluorescence polarization; inhibition, % at 5 µM; actives 0.81% (n = 300,000); tRNA 2'-phosphotransferase TPT1 (Candida albicans SC5314); recombinant caTPT1, FP RNA substrate dephosphorylation;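 active = inhibition above the mean of all tested compounds plus 3 SD, set per screening campaign, cut at about 24% in these data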
Each line names hits and unclear results; the compound was inactive in the other large screens. Only some compounds are listed: those with a hit (about 2.6% of all), similar ones and a draw of the others.

O=C(NN1C(=O)CSC1=S)c1cccnc1	CRFBP-R2 block 77 (no result: IDE cell activ)
Cc1nn(-c2ccccc2)c(C)c1C(=O)OCC(=O)Nc1ccc2c(c1)OCO2	none
CC1CCCN(C(=O)c2ccc(NS(=O)(=O)c3cccc([N+](=O)[O-])c3)cc2)C1 (centres undefined)	none
COc1ccc(/C=C/c2c([N+](=O)[O-])c(=O)n(C)c(=O)n2C)cc1O	CRFBP-R2 block 52
Cc1ccc(C(=O)Nc2ncc([N+](=O)[O-])s2)cc1	CRFBP-R2 agonist 58.4
CNCC(=O)O	CRFBP-R2 block 77
CCC(C)(CC(=O)Nc1nccs1)c1ccccc1 (centres undefined)	none
COc1ccc(C(=O)Nc2ccc3nc4n(c(=O)c3c2)CCCCC4)cc1OC	CRFBP-R2 block 61.9 (no result: IDE cell activ, IDE inh, TPT1 inhibitor)
CC(C)(C)CC(=O)Nc1nnc(C(F)(F)F)s1	none
CCCC(c1nnnn1C1CCCC1)N1CCN(C(=O)c2ccco2)CC1 (centres undefined)	none
CCN1/C(=C/c2ccc3cc(C)ccc3[n+]2CC)Sc2cc(C)c(C)cc21	CRFBP-R2 agonist 184 (no result: Myeloid diff 2, IDE inh, TPT1 inhibitor)
c1cncc(-c2nc(-c3cccs3)cs2)c1	Myeloid diff 2 active
Cc1ncc(CN=Cc2ccc(Cl)cc2)c(N)n1	none
C=C[C@@H]1c2cc(C)ccc2N(S(=O)(=O)c2ccc(C)cc2)[C@H](c2ccccc2C(F)(F)F)C1(C#N)C#N	none (no result: TPT1 inhibitor)
CCCc1ccc(S(=O)(=O)N(C)S(=O)(=O)c2ccc(F)cc2)cc1	none (no result: Myeloid diff 2)
CC(C)(C)c1ccc(-n2nc(C(N)=O)c(O)cc2=O)cc1	none
Cc1cc(C)cc(N/C(N)=N/c2nc(C)cc(C)n2)c1	none
COc1cc(/C=C/C(=O)c2ccc3c(c2)OCCO3)cc(Br)c1OCC(=O)N(C)C	Myeloid diff 2 active
Cc1cc(SCC(=O)OCC(=O)c2c(N)n(C)c(=O)n(C)c2=O)c(C)cc1Br	none
Cc1ccc(C)c(N2CCN(C(=O)c3cc4ccccn4n3)CC2)c1	CRFBP-R2 agonist 119
FC(F)C(F)(F)Oc1cccc(Nc2nccn3c(-c4ccc5ccccc5c4)cnc23)c1	none (no result: IDE cell activ, CRFBP-R2 block, CRFBP-R2 agonist, IDE inh, TPT1 inhibitor)
CCc1noc(C)c1C(=O)NC1CC(C)(C)Cc2c1cnn2-c1ccccc1 (centres undefined)	none (no result: CRFBP-R2 block, CRFBP-R2 agonist)
C=C(C)C(=O)Oc1ccc(N2C(=O)[C@@H]3C4C=CC(C4)[C@@H]3C2=O)cc1	CRFBP-R2 block 61
Cc1ccc(CN(CC(=O)NCc2ccc3c(c2)OCO3)C(=O)c2csnn2)cc1	Myeloid diff 2 active
O=C1CC(c2ccccc2)CN1S(=O)(=O)c1ccccc1 (centres undefined)	CRFBP-R2 block 65
Cc1cc(N)c2cc(NC(=O)/C=C/c3ccccc3Cl)ccc2n1	IDE cell activ 28
Cc1ccc(N2CC(C(=O)OCC(=O)Nc3cc(C)on3)CC2=O)c(C)c1 (centres undefined)	Myeloid diff 2 active
COc1ccc(/C=C2\CCC/C(=C\c3ccc(OC)c(OC)c3OC)C2=O)c(OC)c1OC	CRFBP-R2 block 69.2 (no result: IDE inh, TPT1 inhibitor)
COc1cc(/C=c2\sc3n(c2=O)CCCN=3)ccc1O	none
CN(C)c1oc(/C=C/c2cccs2)nc1S(=O)(=O)c1ccccc1	none
Cc1ccc(-n2cccn2)c(CN2CCCC(C(=O)c3ccc4c(c3)OCO4)C2)c1 (centres undefined)	none
CCOC(=O)c1ccc(NC(=O)Nc2ccn(C)n2)cc1	Myeloid diff 2 active
CCOC(=O)Cc1csc(NC(=O)CC)n1	none
C#CCOCC1CN(C)C(=O)O1 (centres undefined)	none (no result: IDE cell activ, IDE inh, TPT1 inhibitor)
Cc1cc(C(=O)O)c2ccccc2n1	Myeloid diff 2 active
CC(C(=O)N1CCN(c2ccccc2)CC1)c1ccc([N+](=O)[O-])cc1 (centres undefined)	none
C=CCOC(=O)C1=C(C)NC2(O)c3ccccc3C(=O)C12O (centres undefined)	CRFBP-R2 block 69
CCOC(=O)Nc1ccc(OC(=O)Oc2ccc(NC(=O)OCC)cc2)cc1	none (no result: IDE inh, TPT1 inhibitor)
CN(C)NC(=O)C(NC(=O)c1ccccc1)C12CC3CC(CC(C3)C1)C2 (centres undefined)	Myeloid diff 2 active
CCCNC(=O)c1ccccc1NC(=O)c1ccccc1N(C)S(=O)(=O)c1ccc(C)cc1	Myeloid diff 2 active (no result: IDE inh, TPT1 inhibitor)
O=C(Nc1cccc2ccccc12)c1ccc([N+](=O)[O-])o1	none (no result: Myeloid diff 2)
COc1cc(C(=O)OCC(=O)Nc2ccccc2)cc2c1OCCO2	none (no result: IDE cell activ, IDE inh, TPT1 inhibitor)
CCN1C(=O)N[C@@H](CCc2ccccc2)[C@@H](C(=O)OC)[C@H]1C	Myeloid diff 2 active
O=C1NC(=O)C(Cc2c[nH]c3ccccc23)N1 (centres undefined)	none
CSCC[C@H](NC(=O)c1cccc(S(=O)(=O)N2CCN(C)CC2)c1)c1nc2ccccc2[nH]1	CRFBP-R2 agonist 71.4 (no result: TPT1 inhibitor)
COc1ccc(CN2CCN(Cc3ccc4cc(F)ccc4n3)CC2CCO)c(C)c1C (centres undefined)	none
CCOc1ccc(C(Nc2cccnc2)c2cc(Cl)c3cccnc3c2O)cc1 (centres undefined)	Myeloid diff 2 active
COCCCNC(=S)Nc1ccc(CC(=O)O)cc1	none
CCc1cccc(Nc2cnn(C34C[C@@H]5C[C@@H](CC(CC(=O)O)(C5)C3)C4)c(=O)c2Cl)c1	IDE inh 21
O=C(NCCN1CCCCC1)c1cccc2c1C(=O)c1ccc(N3CCCC3)cc1S2(=O)=O	Myeloid diff 2 active (no result: TPT1 inhibitor)
O=C(NCc1ccco1)C1CCN(C(=O)c2ccc(Cl)cc2Cl)CC1	Myeloid diff 2 active
CC(C)CC(NC(=O)/C(=C/c1ccco1)NC(=O)c1ccc(Br)o1)C(=O)O (centres undefined)	CRFBP-R2 block 58.4
O=C(Cn1sc2ccccc2c1=O)Nc1ccccc1	Myeloid diff 2 active (no result: IDE cell activ, IDE inh, TPT1 inhibitor)
COC(=O)CSc1nnc(-c2ccc(S(=O)(=O)N3CCC(C)CC3)cc2)o1	none
O=C(CCc1ccccc1)NNC(=O)c1ccc(Cl)cc1	none
CC(=O)Nc1ccc(Sc2ncccc2C(=O)Nc2ccc(OC(F)(F)F)cc2)cn1	CRFBP-R2 agonist 130 (no result: Myeloid diff 2)
CN1CCN(c2ccccc2NC(=O)c2cc3ccccc3o2)CC1	Myeloid diff 2 active
CC1CC(C)CN(CCCCOc2ccc([N+](=O)[O-])cc2)C1 (centres undefined)	none
Cc1noc(C)c1S(=O)(=O)NC(=O)C1(C)CCN1C(=O)Cc1ccc(Cl)cc1Cl (centres undefined)	none (no result: IDE cell activ, CRFBP-R2 block, CRFBP-R2 agonist, IDE inh, TPT1 inhibitor)

Screens from PubChem.
